Experimental data taken from PubChem BioAssay (Tox21).
Inconclusive results are not listed. Where a call stands in place of a potency, no number is given. Activity calls are given as the source filed them. The call rests on the fitted dose curve; in most records, active means well fitted cell-killing curve with a large enough effect in the repeat runs; inconclusive means weak or mixed curves, or effect the other way; inactive means flat fitted curve, though single readings scatter.

test: qHTS RealTime-Glo MT Cell Viability Assay in HepG2 cells - 40 hour (AID 1224870); details: RealTime-Glo luminescence; series mostly up to 76.8 µM; further: nearly all actives have a fitted effect of over 50% in size
Excerpt: National Center for Advancing Translational Sciences [NCATS]
NIH Chemical Genomics Center [NCGC]
U.S. Environmental Protection Agency [EPA]
National Institutes of Environmental Health Sciences [NIEHS]
National Toxicology Program [NTP]
U.S. Food and Drug Administration [FDA]
Measure of cell viability is critical in the cell-base assay. Analysis of cell viability is necessary for the characterization of cell responses to cytotoxic drugs and environmental stress. A RealTime-Glo MT Cell Viability Assay to monitor cell viability in real time of continues cell culture during 40 hours of compound treatment was used to screen Tox21 10K library compounds in HepG2 cells. The RealTime-Glo MT Cell Viability Assay is a nonlytic, homogeneous, bioluminescent method to measure cell viability in real time using a simple, plate-based method. The assay involves adding NanoLuc luciferase and a cell-permeant prosubstrate to cells in culture. Viable cells reduce the proprietary prosubstrate to generate a substrate for NanoLuc luciferase. This substrate diffuses from cells into the surrounding culture medium, where it is rapidly used by the NanoLuc Enzyme to produce a luminescent signal. The signal correlates with the number of viable cells, making the assay well suited for cytotoxicity studies.
Tox21 Assay Protocol Summary:
The mixture of HepG2 cell suspension and reagents were dispensed at 600cells/6 ul/well in 1536-well tissue culture treated black solid bottom plates using a Multidrop dispenser. After the assay plates were incubated at a 37 C/5% CO2 incubator for 5 hours, 23 nL of compounds dissolved in DMSO, positive and negative controls was transferred to the assay plate by a pintool work station. The plates were incubated at 37 C for 40 hours. The luminescence intensity were measured at 0h, 8h, 16h, 24h, 32h and 40h time points using ViewLux plate reader during compound treatment.

Row | Structure (SMILES) | Potency
1 | Cc1ccccc1Cl | inactive
2 | Oc1ccc(Cc2ccccc2O)cc1 | inactive
3 | CC[N+](CC)(CC(=O)Nc1c(C)cccc1C)Cc1ccccc1 | inactive
4 | CC(C=O)Cc1ccc(C(C)(C)C)cc1 (stereo not given) | inactive
5 | C=CC(C)(C)C | inactive
6 | Clc1cccc(Cl)c1NC1=NCCN1 | inactive
7 | C=C(CC(=O)O)C(=O)O | inactive
8 | OCC(CO)(CO)CO | inactive
9 | CC1(C)[C@@H](O[C@H]2O[C@H](C(=O)O)[C@@H](O)[C@H](O)[C@H]2O[C@@H]2O[C@H](C(=O)O)[C@@H](O)[C@H](O)[C@H]2O)CC[C@]2(C)[C@H]3C(=O)C=C4[C@@H]5C[C@@](C)(C(=O)O)CC[C@]5(C)CC[C@@]4(C)[C@]3(C)CC[C@@H]12 | inactive
10 | Cc1ccc(C)c(S(=O)(=O)O)c1 | inactive
11 | O=c1n(CCCN2CCN(c3cccc(Cl)c3)CC2)nc2ccccn12 | inactive
12 | Cc1nnc(NS(=O)(=O)c2ccc(N)cc2)s1 | inactive
13 | Nc1cccc(N)n1 | inactive
14 | CCCCCCC(=O)O | inactive
15 | CC(=O)c1nccs1 | inactive
16 | COc1cc(NC(=O)CC(C)=O)c(OC)cc1Cl | inactive
17 | OCCOCCOCCOCCOCCO | inactive
18 | COC(=O)CCCCC(=O)OC | inactive
19 | C=C(C)CC(C)(C)C | inactive
20 | NC1CCCCC1N (stereo not given) | inactive

Row | Structure (SMILES) | Potency
21 | CCCN(CCC)C(=O)SCC | inactive
22 | CC(=O)OC/C=C(\C)CCC=C(C)C | inactive
23 | C=CC(=O)NCOCCCC | inactive
24 | COc1c2ccoc2cc2oc(=O)ccc12 | inactive
25 | CC(C)(CO)CO | inactive
26 | CCOC(=O)CC(=O)OCC | inactive
27 | O=C(c1ccccc1)c1ccc(O)c(O)c1O | inactive
28 | CCCCC(CC)COC(=O)c1ccc(C(=O)OCC(CC)CCCC)cc1 (stereo not given) | inactive
29 | O=Cc1ccc(CO)o1 | inactive
30 | CCCOC(=O)NCCCN(C)C | inactive
31 | CCCCCNCCCCC | inactive
32 | CC(COCC(C)OC(=O)c1ccccc1)OC(=O)c1ccccc1 (stereo not given) | inactive
33 | CC1(C)C(=O)N(Cl)C(=O)N1Cl | inactive
34 | Cc1cccc(C)c1[N+](=O)[O-] | inactive
35 | Cc1cc(C)cc(O)c1 | inactive
36 | N[C@@H](Cc1cc(I)c(Oc2ccc(O)c(I)c2)c(I)c1)C(=O)O | inactive
37 | CCCOCC(C)O (stereo not given) | inactive
38 | Cc1ncc(CO)c(CO)c1O | inactive
39 | CS(=O)(=O)c1ccc(Cl)cc1 | inactive
40 | CCc1cccc(O)c1 | inactive
